Experimental data: PubChem BioAssay AID1240 (Sanford-Burnham Center for Chemical Genomics, 2008)
Hit rate of the full screen: of about 50,000 compounds, about 800 (1.6%) showed an effect of 50% or more. Shown is part of a subset that was picked to be rich in strong results.

The compounds below were run against Bcl-2-like protein 10 (Homo sapiens) (UniProt Q9HD36) (assay: TR3 peptide-Bcl-B binding displacers, biochemical primary FP assay, phenotype converters (AID 1240;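 also: 0% = Bcl-B with tracer peptide and DMSO and 100% = tracer peptide lacking Bcl-B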)). Conditions: GST-Bcl-B / FITC-TR3 peptide fluorescence polarization; stronger effect = higher value; compound at 3.75 mg/L.
Chain of Bcl-2-like protein 10 (Homo sapiens) (Q9HD36 whole entry, looked up): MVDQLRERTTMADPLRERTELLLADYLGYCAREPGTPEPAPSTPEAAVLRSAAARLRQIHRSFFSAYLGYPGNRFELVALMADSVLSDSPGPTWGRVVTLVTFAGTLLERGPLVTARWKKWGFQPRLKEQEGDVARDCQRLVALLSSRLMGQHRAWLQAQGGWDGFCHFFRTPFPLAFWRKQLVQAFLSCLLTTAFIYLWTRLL

Compound	displacement [%]
COc1ccc(N(CC(=O)Nc2cccc(Br)c2)S(=O)(=O)c2ccc(C)cc2)c(OC)c1	-1.5
COc1ccccc1NC(=O)C(=O)NCC(C)C	9.1
CCOC(=O)C1=C(O)/C(=C/c2ccc(N(C)C)cc2)SC1=Nc1ccc(OC)cc1	3.8
COc1ccc(N2C(=O)/C(=C\C(Br)=C\c3ccccc3)SC2=S)cc1	5.6
COc1cc(/C=C2\SC(=S)N(c3ccc(F)cc3)C2=O)cc(OC)c1OC	3.3
O=C(CC1S/C(=N\N=C\c2ccco2)NC1=O)Nc1ccc(C(=O)O)cc1 (stereo not given)	-0.3
COc1cccc(/C=C(\C#N)c2nc(-c3ccc(Br)cc3)cs2)c1	-7.3
CCOC(=O)C1=C(C)N=c2s/c(=C\c3ccccn3)c(=O)n2C1c1ccc(OC)c(OC)c1 (stereo not given)	42.1
O=CN1CCN(c2nc(-c3ccccc3)c3cc(Br)ccc3n2)CC1	84.9
CC1CCCN(Cc2c(O)ccc3cc(-c4nc5ccccc5[nH]4)c(=O)oc23)C1 (stereo not given)	106
COc1ccc(/C=C(\C#N)c2ccc([N+](=O)[O-])cc2)c(OC)c1	110
O=C(Nc1sc2c(c1C(=O)N1CCCCC1)CCCCC2)c1ccc([N+](=O)[O-])cc1	-2.1
CCOc1ccc(Cc2c(C)nc3c(C)cccc3c2Cl)cc1	-5.7
Cc1csc(Nc2ccccc2)[n+]1CCO	4.4
O=C(Nc1ccc(-c2nc3ncccc3o2)cc1)c1ccc(-c2cccc(Cl)c2)o1	14.3
CCCOc1ccc(N2C(=O)CC(NCCNc3ccc([N+](=O)[O-])cn3)C2=O)cc1 (stereo not given)	-1.7
COC(=O)c1ccc(C(=O)OC)c(NC(=O)CC(c2ccccc2)c2ccccc2)c1	63.5
C#CCn1cc(/C=C(/C#N)C(=O)Nc2ccc(OCC)cc2)c2ccccc21	5.9
COc1cc(/C=C2/SC(=S)N(C)C2=O)ccc1OCc1cccc2ccccc12	6.6
O=C(Cn1cc(/C=C2/C(=O)NC(=O)N(c3cccc(F)c3)C2=O)c2ccccc21)Nc1ccccc1	116
Fc1ccc(Nc2nc(-c3ccncc3)nc3ccccc23)cc1F	47.8
O=C(Nc1ccc(Cl)c(Cl)c1)c1cc2ccccc2o1	2.9
CCOc1cc(/C=C2\SC(=S)N(CC(C)C)C2=O)ccc1O	15.9
O=C(NCCO)/C(=C/c1cccc([N+](=O)[O-])c1)NC(=O)c1cccs1	0
COc1ccccc1C=C1C(=O)c2ccccc2C1=O	11.5

Compound	displacement [%]
CN(c1ccccc1C(=O)O)C1SC(=O)N(c2ccccc2)C1=O (stereo not given)	138
Cc1ccc(OCC(=O)NC(C)c2ccccc2)cc1C (stereo not given)	89.2
CCC1=NN2C(=N)/C(=C/c3ccc(-c4ccc([N+](=O)[O-])cc4OC)o3)C(=O)N=C2S1	4.4
O=C1Nc2ccc(Br)c3cccc1c23	15.9
C/C(=N\Nc1nc(C)cc(-c2ccccc2)n1)c1cccc(N)c1	-15.5
CC(C)CNC(=O)C(=O)Nc1ccc(Oc2ccccc2)cc1	5.2
O=C(Nc1cccc2ccccc12)c1ccc(S(=O)(=O)N2CCCCC2)cc1	-8.9
CN(C)CCNC(=O)/C(=N\O)c1ccccn1	15.9
O=C1N=C(N=Nc2c(O)[nH]c3ccccc23)S/C1=C/c1ccc(Br)cc1	8.9
O=[N+]([O-])c1cccc(Cl)c1N1CCN(CCO)CC1	89.3
CC(=O)SCCC(=O)N1CCn2c3c(c4cc(C)ccc42)CCCC31 (stereo not given)	14.3
Cc1ccc2nc(-c3ccc(NC(=O)c4ccccc4-c4ccccc4C(=O)O)cc3)sc2c1	7.9
Cc1cc(C=C2C(=O)c3ccccc3C2=O)c(C)n1-c1cccc([N+](=O)[O-])c1	11.8
CCN1C(=O)/C(=C\c2cn(CCOc3ccccc3)c3ccccc23)SC1=S	20.9
O=C1OC(c2ccccc2F)=N/C1=C\c1cccc([N+](=O)[O-])c1	9.9
O=C1OC(/C=C/c2ccccc2)=NC/1=C/c1ccccc1	13.6
COc1ccc(/C=C\C(=O)C2C(=O)c3ccccc3C2=O)cc1	122
COc1ccc(OC)c(/C=C2/SC(=S)N(CNc3cccc(Cl)c3)C2=O)c1	57
O=c1oc2ccccc2cc1-c1nc2ccccc2s1	-1
COc1ccc(C2=C/C(=C/c3ccc(OC)c(Br)c3)C(=O)O2)cc1	11
O=C(CCc1ccccc1)Nc1ccc(Br)cc1	9.1
COc1cc(/C=N/NC(N)=O)ccc1OCC(=O)N1CCCCC1	-4.4
Cc1ccc2c(nc3s/c(=C\c4cccc(Cl)c4Cl)c(=O)n32)c1C	-9.5
Oc1c(Cl)cc(Cl)cc1C=Nc1cccc(C(F)(F)F)c1	2.4
COc1ccc(-n2c(O)c(C=Nc3cccc(Cl)c3)c(=O)[nH]c2=O)cc1	14.2

Compound	displacement [%]
Cn1c(=O)n(C)c2cc(/C=C(\C#N)c3nn(-c4ccccc4)c(N)c3C#N)ccc21	92.9
COc1ccccc1-c1coc2c(CN3CCN(C)CC3)c(O)ccc2c1=O	-1.3
O=C1c2ccccc2-c2c(NC3CCCCC3)c(=O)[nH]c3cccc1c23	150
COc1ccccc1OCCn1cc(C=C2C(=O)N(C)C(=O)N(C)C2=O)c2ccccc21	3.5
O=C1/C(=C/c2ccc(Br)o2)SC(=S)N1c1cccc(C(F)(F)F)c1	21.6
O=C(C1=C(O)C(=O)N(c2nncs2)C1c1ccc(F)cc1)c1cccs1 (stereo not given)	109
CCN(CC)c1ccc(C=C(C#N)C#N)c(OC)c1	91.5
CC(=O)NC1=NC(=O)/C(=C\c2ccc(-c3ccccc3C(=O)O)o2)S1	14.5
COc1ccc(C(=O)N2CCN(Cc3cccc(Oc4ccccc4)c3)CC2)cc1OC	6.4
CCC1=NN2C(=N)/C(=C/c3ccc(-c4ccccc4C(=O)OC)o3)C(=O)N=C2S1	3.5
CC(=O)NC1=NC(=O)/C(=C\c2ccc(Br)o2)S1	1.4
COc1ccc(C2=NN(c3ccccc3)C(c3ccccc3F)C2)cc1 (stereo not given)	53.9
O=[N+]([O-])c1cccc(Cl)c1N1CCOCC1	3.9
CC(/C=C1\SC(N2CCN(C3=NC(=O)/C(=C\C(C)=C\c4ccccc4)S3)CC2)=NC1=O)=C\c1ccccc1	-9
CCCCOc1ccc(/C=C2\SC(=S)N(C(C)C(=O)O)C2=O)cc1OC (stereo not given)	3.8
COc1ccc(/C=C2\SC(=S)N(Cc3ccco3)C2=O)cc1OC	21.8
COc1ccc(-c2cc(C(F)(F)F)n3nc(C(=O)NCc4ccco4)c(Cl)c3n2)cc1OC	-5.3
O=C(O)CCC(=O)Nc1ccc(S(=O)(=O)N2CCCCCC2)cc1	3
CCN1C(=O)/C(=C\c2ccc(OCc3ccccc3Cl)cc2)SC1=S	15.9
NNC(=O)COc1ccc2c(c1Br)CCCC2	-25.1
O=C1c2cccc([N+](=O)[O-])c2C(=O)N1c1ccncc1	-2.3
O=c1oc2cc(O)ccc2cc1-c1csc(-c2ccc(-c3ccccc3)cc2)n1	116
O=C(CC1Nc2ccccc2NC1=O)Nc1cccc(C(=O)O)c1 (stereo not given)	-2.4
CCOc1cc(/C=C2/SC(=S)N(C)C2=O)ccc1OC(=O)c1ccc(F)cc1	13.6
Cc1ccc(S(=O)(=O)Oc2ccc(/C=C3\SC(N)=NC3=O)cc2Br)cc1	1.8
